Experimental data as given in PubChem BioAssay AID1159580 (chemical genetic matrix, 2015).
Several values for one entry are separate records, joined by “and”; a condition that tells them apart may be missing. Equal values may be shown once. Screen size: about 5,500 compounds; about 2,000 (36%) were called active. Roughly 18% stayed inconclusive and do not appear here. No stated cut-off is given here; in the data, active means normalized growth mostly below about 0.91 (no sharp cut-off); inconclusive means no clear call, values can overlap the other calls; inactive means mostly above about 0.92. The list shows a part of the results. Where a structure was tested more than once in an assay, its records may differ in their call.

Test: chemical genetic growth profiling, strain panel (AID 1159580);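 further: tested at 20 µM; growth read once vehicle control cultures reached saturation at 30 °C; 1 = growth at the plate median or of vehicle wells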
Conditions: S. cerevisiae deletion strains, growth OD

For `Cc1cc2c(C(C)C)c(O)c(O)c(C=O)c2c(O)c1-c1c(C)cc2c(C(C)C)c(O)c(O)c(C=O)c2c1O`, the normalized growth (locus YAL013W, strain DEP1, stronger effect = lower value) was 0.328 (active) and 0.919 (inactive), the normalized growth (locus YAL021C, strain ccr4, stronger effect = lower value) was 0.423 (active) and 0.368 (active) and the normalized growth (locus YAL026C, strain drs2, stronger effect = lower value) was 0.446 (active) and 0.519 (active). For the same compound, the normalized growth (locus YAL030W, strain snc1, stronger effect = lower value) was 0.842 (active) and 0.874 (active), the normalized growth (locus YBL061C, strain skt5, stronger effect = lower value) was 0.762 (active) and 0.747 (active) and the normalized growth (locus YBR009C, strain hhf1, stronger effect = lower value) was 0.779 (active) and 0.854 (active). For the same compound, the normalized growth (locus YBR021W, strain FUR4, stronger effect = lower value) was 0.953 (inactive) and 0.977 (inactive), the normalized growth (locus YBR023C, strain chs3, stronger effect = lower value) was 0.715 (active) and 0.692 (active) and the normalized growth (locus YBR171W, strain sec66, stronger effect = lower value) was 0.862 (active) and 0.922 (inactive). For the same compound, the normalized growth (locus YBR229C, strain ROT2, stronger effect = lower value) was 0.936 (inactive) and 0.948 (inactive), the normalized growth (locus YBR231C, strain swc5, stronger effect = lower value) was 0.637 (active) and 0.64 (active) and the normalized growth (locus YBR279W, strain paf1, stronger effect = lower value) was 0.778 (active) and 0.751 (active). For the same compound, the normalized growth (locus YCL011C, strain gbp2, stronger effect = lower value) was 0.819 (active) and 0.854 (active), the normalized growth (locus YCL016C, strain dcc1, stronger effect = lower value) was 0.842 (active) and 0.831 (active) and the normalized growth (locus YCL029C, strain bik1, stronger effect = lower value) was 0.798 (active) and 0.939 (inactive). For the same compound, the normalized growth (locus YCL061C, strain MRC1, stronger effect = lower value) was 0.845 (active), the normalized growth (locus YCL069W, strain vba3, stronger effect = lower value) was 0.813 (active) and 0.879 (active) and the normalized growth (locus YCR088W, strain abp1, stronger effect = lower value) was 0.842 (active) and 0.919 (active). The normalized growth (locus YDL005C, strain med2, stronger effect = lower value) was 0.971 (inactive), the normalized growth (locus YDL035C, strain GPR1, stronger effect = lower value) was 0.662 (active) and 0.799 (active) and the normalized growth (locus YDL040C, strain nat1, stronger effect = lower value) was 0.943 (inactive) and 0.953 (inactive). For the same compound, the normalized growth (locus YDL074C, strain BRE1, stronger effect = lower value) was 0.589 (active) and 0.751 (active), the normalized growth (locus YDL101C, strain DUN1, stronger effect = lower value) was 0.742 (active) and 0.847 (active) and the normalized growth (locus YDL134C, strain PPH21, stronger effect = lower value) was 0.738 (active) and 0.848 (active). For the same compound, the normalized growth (locus YDL185W, strain tfp1, stronger effect = lower value) was 0.926 (inactive) and 0.966 (inactive), the normalized growth (locus YDL192W, strain arf1, stronger effect = lower value) was 0.689 (active) and 0.978 (inactive) and the normalized growth (locus YDR001C, strain nth1, stronger effect = lower value) was 0.881 (active) and 0.925 (inactive). For the same compound, the normalized growth (locus YDR069C, strain doa4, stronger effect = lower value) was 0.53 (active) and 0.604 (active), the normalized growth (locus YDR101C, strain arx1, stronger effect = lower value) was 0.849 (active) and 0.943 (inactive) and the normalized growth (locus YDR137W, strain rgp1, stronger effect = lower value) was 0.161 (active) and 0.167 (active). The normalized growth (locus YDR150W, strain NUM1, stronger effect = lower value) was 0.785 (active) and 0.912 (inactive), the normalized growth (locus YDR159W, strain sac3, stronger effect = lower value) was 0.653 (active) and 0.717 (active) and the normalized growth (locus YDR162C, strain NBP2, stronger effect = lower value) was 0.342 (active) and 0.819 (active). For the same compound, the normalized growth (locus YDR195W, strain ref2) was 0.84 (active) and 0.864 (inactive), the normalized growth (locus YDR297W, strain sur2, stronger effect = lower value) was 0.79 (active) and 0.863 (active) and the normalized growth (locus YDR318W, strain mcm21, stronger effect = lower value) was 0.847 (active) and 0.965 (inactive). For the same compound, the normalized growth (locus YDR334W, strain swr1, stronger effect = lower value) was 0.477 (active) and 0.674 (active), the normalized growth (locus YDR335W, strain msn5, stronger effect = lower value) was 0.677 (active) and 0.769 (active) and the normalized growth (locus YDR388W, stronger effect = lower value) was 0.793 (active) and 0.972 (inactive). The normalized growth (locus YDR392W, strain spt3, stronger effect = lower value) was 0.56 (active) and 0.438 (active), the normalized growth (locus YDR502C, strain sam2, stronger effect = lower value) was 0.769 (active) and 0.937 (inactive) and the normalized growth (locus YEL003W, strain gim4, stronger effect = lower value) was 0.761 (active) and 0.805 (active). For the same compound, the normalized growth (locus YEL037C, strain rad23, stronger effect = lower value) was 0.786 (active) and 0.813 (active), the normalized growth (locus YEL061C, strain CIN8 (second series), stronger effect = lower value) was 0.814 (active) and 0.916 (inactive) and the normalized growth (locus YEL061C, strain CIN8, stronger effect = lower value) was 0.777 (active) and 0.853 (active). The normalized growth (locus YER015W, strain faa2, stronger effect = lower value) was 0.649 (active) and 0.698 (active), the normalized growth (locus YER016W, strain bim1, stronger effect = lower value) was 0.849 (active) and 0.883 (active) and the normalized growth (locus YER110C, stronger effect = lower value) was 0.943 (inactive) and 1.02 (inactive). The normalized growth (locus YER111C, strain swi4, stronger effect = lower value) was 0.456 (active) and 0.668 (active), the normalized growth (locus YER155C, strain BEM2 (second series), stronger effect = lower value) was 0.674 (active) and 0.758 (active) and the normalized growth (locus YER155C, strain BEM2, stronger effect = lower value) was 0.865 (active) and 0.912 (active). The normalized growth (locus YER167W, strain BCK2, stronger effect = lower value) was 0.83 (active) and 0.895 (active), the normalized growth (locus YFR010W, strain ubp6, stronger effect = lower value) was 0.644 (active) and 0.732 (active) and the normalized growth (locus YGL078C, strain dbp3, stronger effect = lower value) was 0.976 (inactive) and 1.01 (inactive). For the same compound, the normalized growth (locus YGL086W, strain mad1, stronger effect = lower value) was 0.937 (inactive), the normalized growth (locus YGL167C, strain pmr1, stronger effect = lower value) was 0.868 (active) and 0.833 (active) and the normalized growth (locus YGL173C, strain kem1, stronger effect = lower value) was 0.564 (active) and 0.591 (active). For the same compound, the normalized growth (locus YGL227W, strain vid30, stronger effect = lower value) was 0.953 (inactive) and 0.989 (inactive), the normalized growth (locus YGL240W, strain doc1, stronger effect = lower value) was 0.892 (inactive) and 0.952 (inactive) and the normalized growth (locus YGL248W, strain PDE1, stronger effect = lower value) was 0.764 (active) and 0.805 (active). For the same compound, the normalized growth (locus YGL253W, strain hxk2, stronger effect = lower value) was 0.629 (active) and 0.698 (active), the normalized growth (locus YGR078C, strain PAC10, stronger effect = lower value) was 0.776 (active) and the normalized growth (locus YGR135W, strain pre9, stronger effect = lower value) was 0.821 (active) and 0.901 (inactive). The normalized growth (locus YGR229C, strain SMI1, stronger effect = lower value) was 0.126 (active), the normalized growth (locus YGR252W, strain gcn5, stronger effect = lower value) was 0.806 (inactive) and 0.95 (inactive) and the normalized growth (locus YHR013C, strain ard1, stronger effect = lower value) was 0.651 (active) and 0.608 (active). For the same compound, the normalized growth (locus YHR027C, strain rpn1, stronger effect = lower value) was 0.56 (active) and 0.593 (active), the normalized growth (locus YHR030C, strain SLT2, stronger effect = lower value) was 0.64 (active) and 0.992 (inactive) and 0.854 (active) and the normalized growth (locus YHR079C, strain IRE1 (second series), stronger effect = lower value) was 0.841 (active) and 0.953 (inactive). For the same compound, the normalized growth (locus YHR079C, strain IRE1, stronger effect = lower value) was 1.01 (inactive), the normalized growth (locus YHR094C, strain hxt1, stronger effect = lower value) was 0.979 (inactive) and 1 (inactive) and the normalized growth (locus YHR129C, strain ARP1, stronger effect = lower value) was 0.731 (active) and 0.811 (active). For the same compound, the normalized growth (locus YHR142W, strain chs7, stronger effect = lower value) was 0.537 (active) and 0.619 (active), the normalized growth (locus YHR200W, strain rpn10, stronger effect = lower value) was 0.876 (active) and 0.977 (inactive) and the normalized growth (locus YIL066C, strain RNR3, stronger effect = lower value) was 0.6 (active) and 0.744 (active). The normalized growth (locus YIL073C, strain SPO22, stronger effect = lower value) was 0.421 (active) and 0.743 (inactive), the normalized growth (locus YIL125W, strain kgd1, stronger effect = lower value) was 1.05 (inactive) and 0.996 (inactive) and the normalized growth (locus YIR030C, strain dcg1, stronger effect = lower value) was 0.89 (active) and 0.994 (inactive). For the same compound, the normalized growth (locus YJL092W, strain hpr5, stronger effect = lower value) was 0.799 (active) and 0.852 (active), the normalized growth (locus YJL095W, strain BCK1 (second series), stronger effect = lower value) was 0.644 (active) and 0.629 (active) and the normalized growth (locus YJL095W, strain BCK1, stronger effect = lower value) was 0.534 (active) and 0.961 (inactive) and 0.744 (active). The normalized growth (locus YJL115W, strain asf1, stronger effect = lower value) was 0.794 (active) and 0.86 (active), the normalized growth (locus YJL129C, strain trk1, stronger effect = lower value) was 0.897 (inactive) and 0.937 (inactive) and the normalized growth (locus YJL134W, strain LCB3, stronger effect = lower value) was 0.875 (active) and 0.934 (inactive). For the same compound, the normalized growth (locus YJL154C, strain vps35, stronger effect = lower value) was 0.857 (active) and 0.853 (active), the normalized growth (locus YJL164C, strain tpk1, stronger effect = lower value) was 0.774 (active) and 0.762 (active) and the normalized growth (locus YJL166W, strain qcr8, stronger effect = lower value) was 0.75 (active) and 0.82 (active). The normalized growth (locus YJL168C, strain set2, stronger effect = lower value) was 0.935 (inactive) and 0.981 (inactive), the normalized growth (locus YJL187C, strain SWE1 (second series), stronger effect = lower value) was 0.553 (active) and 0.71 (active) and the normalized growth (locus YJL187C, strain SWE1, stronger effect = lower value) was 0.804 (active). The normalized growth (locus YJR043C, strain POL32, stronger effect = lower value) was 0.594 (active) and 0.749 (active).
